The test system of one test is TAB165. Briefly: qHTS profiling for inhibitors of Plasmodium falciparum proliferation (AID 504749). Also: nearly all actives have a fitted effect of over 60% in size. Also: potency is read from the fitted curve at half-maximal effect. As to conditions: P. falciparum in erythrocytes, SYBR Green DNA, 72 h; series mostly up to 28.7 µM. In a few lines: (§1)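 Parasite proliferation within erythrocytes, 72 h exposure. Endpoint: SYBR Green I fluorescence after overnight lysis at room temperature. Controls: 0.29 uM artemisinin, DMSO.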
A general note: In qHTS, concentration-response curves come from the screen itself.

The next test has as its system W2. The test is described as above. The settings on record: P. falciparum in erythrocytes, SYBR Green DNA, 72 h; series mostly up to 28.7 µM. In a few lines: as §1
Another test concerns CRL-7250. Briefly: Cytotoxic Profiling of Annotated Libraries Using Quantitative High-Throughput Screening (AID 1296008). Also: nearly all actives have a fitted effect of over 60% in size. Also: potency is read from the fitted curve at half-maximal effect. As to max response: % is scaled to controls: 0 for no effect and ±100 for the full control effect. As to conditions: Five cell lines viability, CellTiter-Glo ATP luminescence, 48-72 h; max response: hits give low values. In a few lines: (§2)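 Compounds were pin-transferred onto cells and incubated 48 or 72 hr at 37 degree Celsius, 95% humidity. CellTiter-Glo was added, plates sat 10 min at room temperature, then ATP-coupled luminescence was imaged as the viability read-out.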
Background: ATP-based viability assays read luminescence as a measure of living cells.

In a further test the test system is HEK293. The description is as above. The settings on record: Five cell lines viability, CellTiter-Glo ATP luminescence, 48-72 h; max response: hits give low values. In outline:
as §2

The test system of test [1] is HaCat. Described as above. As to conditions: Five cell lines viability, CellTiter-Glo ATP luminescence, 48-72 h; max response: hits give low values. In outline:
as §2

The test system of the next test is KB-3-1. The description is as above. As to conditions: Five cell lines viability, CellTiter-Glo ATP luminescence, 48-72 h; max response: hits give low values. In outline:
as §2

In test [2] the test system is NIH3T3. The test is described as above. As to conditions: Five cell lines viability, CellTiter-Glo ATP luminescence, 48-72 h; max response: hits give low values. In outline:
as §2

The next test has as its system MCC-13. Nature of the test: qHTS assay to identify novel small-molecules to repurpose for Merkel cell carcinoma treatment (AID 1296009). Also: nearly all actives have a fitted effect of over 60% in size. As to conditions: MCC and control cell lines, CellTiter-Glo viability, 72 h; series mostly up to 46 µM. In outline: (§3)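 qHTS format: cells treated with library compounds in DMSO across 8 (NPC) or 11 (MIPE) concentrations. Readout after 72 hr at 37 degree celsius was CellTiter-Glo luminescence.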

The subject of another test is MCC-26. The test is described as above. As to conditions: MCC and control cell lines, CellTiter-Glo viability, 72 h; series mostly up to 46 µM. In a few lines: as §3
In a further test the test system is MKL-1. The test is described as above. As to conditions: MCC and control cell lines, CellTiter-Glo viability, 72 h; series mostly up to 46 µM. In a few lines:
as §3

In another test the test system is MKL-2. The description is as above. As to conditions: MCC and control cell lines, CellTiter-Glo viability, 72 h; series mostly up to 46 µM. In a few lines:
as §3

The next test concerns UISO. The description is as above. As to conditions: MCC and control cell lines, CellTiter-Glo viability, 72 h; series mostly up to 46 µM. In a few lines:
as §3

The next test has as its system WaGa. The test is described as above. The settings on record: MCC and control cell lines, CellTiter-Glo viability, 72 h; series mostly up to 46 µM. In outline:
as §3

The next test relates to C33A. Nature of the test: Primary qHTS to identify gynecologic anti-cancer compounds using libraries of approved drugs and bioactive compounds (AID 1345084). Also: % is scaled to controls: 0 for no effect and ±100 for the full control effect; nearly all actives have a fitted effect of over 55% in size. The settings on record: Gynecologic cancer cell panel viability, ATPlite luminescence, 48 h; series mostly up to 57.5 µM. In outline: (§4)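 Cells, 1,000 per well, were allowed to settle for 16 h at 37 C before compound addition. Five concentrations were tested for 48 h, and viability was read by ATPlite luminescence after 15 min at room temperature.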

The test system of another test is CASKI. The description is as above. The settings on record: Gynecologic cancer cell panel viability, ATPlite luminescence, 48 h; series mostly up to 57.5 µM. In outline: as §4
The test system of the next test is Es-2. The description is as above. As to conditions: Gynecologic cancer cell panel viability, ATPlite luminescence, 48 h; series mostly up to 57.5 µM. In a few lines: as §4
In another test the test system is HEK293T. Briefly: qHTS assay to identify novel small-molecules to repurpose for Merkel cell carcinoma treatment (AID 1296009). Also: nearly all actives have a fitted effect of over 60% in size. The settings on record: MCC and control cell lines, CellTiter-Glo viability, 72 h; at 44.8 µM (top of the series) unless noted. In outline: as §3
For test [3], the system named is NIH3T3. The test is described as above. The settings on record: MCC and control cell lines, CellTiter-Glo viability, 72 h; at 44.8 µM (top of the series) unless noted. In outline:
as §3

For test [4], the system named is HACAT. The test is described as above. The settings on record: MCC and control cell lines, CellTiter-Glo viability, 72 h; at 44.8 µM (top of the series) unless noted. In a few lines:
as §3

The test system of another test is CAOV3. Nature of the test: Primary qHTS to identify gynecologic anti-cancer compounds using libraries of approved drugs and bioactive compounds (AID 1345084). Also: % is scaled to controls: 0 for no effect and ±100 for the full control effect; nearly all actives have a fitted effect of over 55% in size. As to conditions: Gynecologic cancer cell panel viability, ATPlite luminescence, 48 h; series mostly up to 57.5 µM. In a few lines: as §4

SMILES strings stand for the structures. Where “and” joins values, the source holds several entries; their conditions need not be identical. Identical values can stand only once. Records with an inconclusive call do not appear. Unmarked numbers belong to inactive results. Calls of active or inactive are those of the source. Calls follow the shape of the dose curve; as a rule, active = well fitted curve in the direction sought with a large enough effect; inconclusive = small, poorly fitted or top-dose-only effect, or another doubt; inactive = no such curve, though single readings can be large; an effect the other way counts as inactive or inconclusive.

For the compound `COc1ccc(S(=O)(=O)Nc2nnc(CC(C)C)s2)cc1`, the Potency entry in the test with TAB165, in the test on W2, in the test on MCC-13, in the test with MCC-26, with MKL-1 and with MKL-2 was “inactive” throughout. Besides, the Potency result in the test on UISO, with WaGa, in the test with C33A, in the test on CASKI and in the test with Es-2 was “inactive” throughout. For the same compound, the max response was 0.202% with CRL-7250; -9.93% with HEK293; -5.69% in the test with HaCat [1]; -8.69% and 6.78% with KB-3-1; -3.07% in the test with NIH3T3 [2].

`NCC(=O)CCC(=O)O`: the Potency entry with TAB165, in the test with MCC-13, with MCC-26, in the test with MKL-1, in the test with MKL-2 and with UISO was “inactive” each time. Further, the Potency result with WaGa, with C33A, with CASKI and with Es-2 was “inactive” throughout. Also, the figures for the max response in the test on CRL-7250, in the test on HaCat [1] and in the test with KB-3-1 were -2.12%, -9.5% and 1.71%, respectively. Also, the result with HEK293, in the test with NIH3T3 [2], in the test on HEK293T and in the test with NIH3T3 [3] was inactive.

On to `CCN(CC)CCOC(=O)C1(C2CCCCC2)CCCCC1`, for which the outcome in the test with CRL-7250, in the test with HaCat [1] and in the test with HACAT [4] was inactive. Besides, the max response is -0.793% in the test with HEK293, -11.2% in the test on KB-3-1 and 1.01% in the test with NIH3T3 [2]. The Potency entry in the test on MCC-13, with MCC-26, in the test with MKL-1, with MKL-2, in the test with UISO and in the test on WaGa was “inactive” each time. The Potency result in the test on C33A, in the test with CAOV3, with CASKI and with Es-2 was “inactive” in each case.

In the case of `COc1cc(C(=O)N2CCOCC2)cc(OC)c1OC`, the Potency entry in the test with TAB165, in the test on W2, in the test with MCC-13, in the test with MCC-26, in the test on MKL-1 and with MKL-2 was “inactive” each time. Further, the Potency entry with UISO, in the test with WaGa, with C33A, with CASKI and in the test on Es-2 was “inactive” in each case. The max response in the test with CRL-7250 is 0.938%; with HEK293 it was 1.96%; in the test with KB-3-1, 4.09% and 1.86%. Besides, the compound was classed as inactive in the test on HaCat [1], in the test with NIH3T3 [2], in the test on HACAT [4] and in the test on NIH3T3 [3].

In the case of `Nc1ccc(S(=O)(=O)Nc2ccc(Cl)nn2)cc1`, in the test with TAB165, the Potency is 1 µM (active). Moreover, the Potency result in the test on W2, in the test on MCC-13, in the test with MCC-26, in the test on MKL-1, with MKL-2 and in the test with UISO was “inactive” each time. Also, the Potency entry with WaGa, with C33A, in the test on CAOV3, in the test with CASKI and in the test on Es-2 was “inactive” throughout. For the same compound, the max response in the test on CRL-7250 is -2.16%; in the test on HaCat [1], 0.946%; in the test with KB-3-1, 14.3% and -6.92%; in the test with NIH3T3 [2], 1.13%. Moreover, the compound was called inactive in the test on HEK293 and in the test on HEK293T.

In the case of `O=C(O)c1ccccc1-c1ccc(C(F)(F)F)cc1`, the Potency entry with TAB165, with W2, in the test on MCC-13, in the test on MKL-1, with MKL-2 and in the test on UISO was “inactive” in each case. The Potency entry in the test with WaGa, in the test with C33A, in the test with CAOV3, in the test on CASKI and with Es-2 was “inactive” throughout. Also, the outcome in the test on CRL-7250, in the test on HEK293, with HaCat [1], in the test on HACAT [4] and with HEK293T was inactive. Besides, the max response in the test with KB-3-1 was -5.64%; in the test with NIH3T3 [2], -3.57%.

On to `C[C@H]1O[C@@H](n2cc(F)c(=O)[nH]c2=O)[C@H](O)[C@@H]1O`, for which the Potency result in the test with TAB165, in the test with W2, in the test on MCC-13, in the test on MCC-26, with MKL-1 and with MKL-2 was “inactive” throughout. Besides, the Potency entry in the test with UISO, in the test with WaGa, with C33A, in the test with CAOV3, in the test on CASKI and in the test with Es-2 was “inactive” throughout. Also, the max response is -5.52% with CRL-7250, -0.506% with KB-3-1 and -23.8% with NIH3T3 [2]. The result in the test with HEK293 and with HEK293T was inactive. Further, in the test with HaCat [1], the Potency is 10.6 µM (active).

The values are drawn from PubChem BioAssay (NCATS).
